Measured values reported in PubChem BioAssay (NCATS).
Inconclusive results are not listed. Entries that show only a call come without a potency. A number with no mark means an inactive call. Activity calls are given as the source filed them. The call rests on the fitted dose curve; in most records, active means well fitted curve in the direction sought with a large enough effect; inconclusive means small, poorly fitted or top-dose-only effect, or another doubt; inactive means no such curve, though single readings can be large; an effect the other way counts as inactive or inconclusive.

What was measured:
PA-1 = assay: Primary qHTS to identify gynecologic anti-cancer compounds using libraries of approved drugs and bioactive compounds (AID 1345084); details: Gynecologic cancer cell panel viability, ATPlite luminescence, 48 h; series mostly up to 57.5 µM; further: nearly all actives have a fitted effect of over 55% in size
Summary of the method: (§1)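 Luminescence from the ATPlite ATP-monitoring reagent indicates viable cell number; lower signal means cytotoxicity. Cells received compound 16 h after seeding and were exposed for 48 h across five concentrations.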

Tov-21-G = assay: as above; details: Gynecologic cancer cell panel viability, ATPlite luminescence, 48 h; series mostly up to 57.5 µM
Summary of the method: as §1

Tov112D = assay: as above; details: Gynecologic cancer cell panel viability, ATPlite luminescence, 48 h; series mostly up to 57.5 µM
Summary of the method: as §1

[1] = qHTS assay to identify inhibitors of the type 1 interferon - major histocompatibility complex class I in skeletal muscle: Counter screen cell viability and HiBit confirmation (AID 1347412); details: iHSKM muscle cells + IFN-b, HiBiT or CellTiter-Glo, 24 h; for activity change, negative = inhibition: at 45.9 µM (top of the series); on all read-outs here: nearly all actives have a fitted effect of over 60% in size
Summary of the method: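 Myoblasts (C25cl48, HLA-B HiBiT) seeded in medium without dexamethasone, IFN-b 4 ng/ml added except unstimulated columns; 1 hr later compounds pinned (12-pt 1:3, top 46 uM final). Incubated 24 hrs, lysed 10 min, luminescence measured.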
Potency means the concentration at half of the fitted maximal effect.

Structure (SMILES): CCNC(=O)C1OC(n2cnc3c(N)nc(NCCc4ccc(CCC(=O)O)cc4)nc32)C(O)C1O (stereo not given)
- Potency (PA-1): inactive
- Potency (Tov-21-G): inactive
- Potency (Tov112D): inactive

Structure (SMILES): CC(C)N(CCCCOCC(=O)NS(C)(=O)=O)c1cnc(-c2ccccc2)c(-c2ccccc2)n1
- Potency (PA-1): inactive
- Potency (Tov-21-G): inactive
- Potency (Tov112D): inactive

Structure (SMILES): CC[C@]1(O)CC2CN(CCc3c([nH]c4ccccc34)[C@@](C(=O)OC)(c3cc4c(cc3OC)N(C)[C@H]3[C@@](O)(C(=O)OC)[C@H](OC(C)=O)[C@]5(CC)C=CCN6CC[C@]43[C@@H]65)C2)C1 (stereo not given in full)
- Potency (PA-1): 282 nM (active)
- Potency (Tov-21-G): 316 nM (active)
- Potency (Tov112D): 282 nM (active)

Structure (SMILES): Cn1c(=O)cc(N2CCCC(N)C2)n(Cc2cc(F)ccc2C#N)c1=O (stereo not given)
- Potency (PA-1): inactive
- Potency (Tov-21-G): inactive
- Potency (Tov112D): inactive

Structure (SMILES): COc1cc2c(cc1OC)-c1[nH]nc(Nc3cccc(F)c3)c1C2
- Potency (PA-1): 316 nM (active)
- Potency (Tov-21-G): 2240 nM (active)
- Potency (Tov112D): 282 nM (active)

Structure (SMILES): NCc1c[nH]c(=S)n1[C@@H]1CCc2c(F)cc(F)cc2C1
- Potency (PA-1): inactive
- Potency (Tov-21-G): inactive
- Potency (Tov112D): inactive

Structure (SMILES): C=CC1C(OC2OC(CO)C(O)C(O)C2O)OC=C(C(=O)OC)C1CC(=O)OCC1C(C)C(O)CC1C(CO)COC(=O)CC1C(C(=O)O)=COC(OC2OC(CO)C(O)C(O)C2O)/C1=C\C (stereo not given)
- activity change, negative = cytotoxicity (PA-1): -12.5% [at 11.6 µM]
- activity change, negative = cytotoxicity (Tov-21-G): -4.06% [at 11.6 µM]
- activity change, negative = cytotoxicity (Tov112D): -1.58% [at 11.6 µM]

Structure (SMILES): COCCN1CCN(Cc2ccc(-c3n[nH]c4c3C(=O)c3c(NC(=O)NN5CCOCC5)cccc3-4)cc2)CC1
- Potency (PA-1): 251 nM (active)
- Potency (Tov-21-G): 282 nM (active)
- Potency (Tov112D): 316 nM (active)
- Potency ([1]; HiBiT): 70.1 nM (active)
- activity change, negative = inhibition ([1]; Viability): 44.8%

Structure (SMILES): Cc1cc(O)c(-c2ccc([C@@H](C)CN(C)C)cc2)c2c1[nH]c(=O)c1sccc12
- Potency (PA-1): 282 nM (active)
- Potency (Tov-21-G): 316 nM (active)
- Potency (Tov112D): 282 nM (active)
- Potency ([1]; HiBiT): 78.7 nM (active)
- activity change, negative = inhibition ([1]; Viability): -2.3%

Structure (SMILES): Cc1ccc(Cc2c(C)nc3nc(SCC(=O)NCCN4CCNCC4)nn3c2C)cc1
- Potency (PA-1): inactive
- Potency (Tov-21-G): inactive
- Potency (Tov112D): inactive

Structure (SMILES): O=C(O)CC1CCC(c2ccc(-c3ccc4nc(C(=O)NCc5ccc(OC(F)(F)F)cc5)cn4c3)cc2)CC1 (stereo not given)
- Potency (PA-1): inactive
- Potency (Tov-21-G): inactive
- Potency (Tov112D): inactive

Structure (SMILES): COc1ccc2[nH]c3c(-c4cccc5ccccc45)nccc3c2c1
- Potency (PA-1): 891 nM (active)
- Potency (Tov112D): 1410 nM (active)

Structure (SMILES): Cc1c(C(=O)Nc2ccc(N3CC(C)OC(C)C3)nc2)cccc1-c1ccc(OC(F)(F)F)cc1 (stereo not given)
- Potency (PA-1): inactive
- Potency (Tov-21-G): inactive
- Potency (Tov112D): inactive

Structure (SMILES): c1ccc(N2CCN(CCc3nn[nH]n3)CC2)cc1
- Potency (PA-1): inactive
- Potency (Tov-21-G): inactive
- Potency (Tov112D): inactive

Structure (SMILES): C/C=C/C1=CC2=C(CO1)C(=O)C(C)(O)C(OC(=O)c1c(C)cc(OC)cc1O)C2 (stereo not given)
- Potency (PA-1): inactive
- Potency (Tov-21-G): inactive
- Potency (Tov112D): inactive

Structure (SMILES): COC(=O)N[C@@H](C)CNc1nccc(-c2cn(C(C)C)nc2-c2cc(Cl)cc(NS(C)(=O)=O)c2F)n1
- Potency (PA-1): inactive
- Potency (Tov-21-G): 1580 nM (active)
- Potency (Tov112D): inactive
- activity change, negative = inhibition ([1]; Viability): -18.1%

Structure (SMILES): CC(C)c1nnc(-c2ccc(-c3ccccc3)nc2)n1-c1cccc2nonc12
- Potency (PA-1): inactive
- Potency (Tov112D): inactive

Structure (SMILES): COc1cc(Nc2nc3c(s2)CCCC3c2ccc(F)cc2)ccc1-n1cnc(C)c1 (stereo not given)
- Potency (PA-1): inactive
- Potency (Tov-21-G): inactive
- Potency (Tov112D): inactive

Structure (SMILES): CCN1CCN(Cc2ccc(NC(=O)c3ccc(C)c(NC(=O)c4cncc(-c5cccs5)c4)c3)cc2C(F)(F)F)CC1
- Potency (PA-1): 1580 nM (active)
- Potency (Tov-21-G): 1410 nM (active)
- Potency (Tov112D): 3550 nM (active)
- Potency ([1]; HiBiT): 5570 nM (active)
- Potency ([1]; Viability): 12500 nM (active)

Structure (SMILES): O=C(O)CCCCCC[C@H]1C(=O)NC(=O)N1CC[C@@H](O)C1CCCCC1
- Potency (PA-1): inactive
- Potency (Tov-21-G): inactive
- Potency (Tov112D): inactive

Structure (SMILES): CCCCOC(=O)NC(=O)C1c2ccccc2Oc2ccccc21
- Potency (PA-1): inactive
- Potency (Tov-21-G): inactive
- Potency (Tov112D): inactive

Structure (SMILES): Cc1cc(C(=O)N2CCCCc3ccccc32)ccc1CNC(=O)N1CCC[C@H]1C(=O)N(C)C
- Potency (PA-1): inactive
- Potency (Tov-21-G): inactive
- Potency (Tov112D): inactive

Structure (SMILES): Cc1cc(C(=O)Nc2cccc(C(=O)Nc3cccc(C(F)(F)F)c3)c2)on1
- Potency (PA-1): inactive
- Potency (Tov112D): inactive

Structure (SMILES): CC(C)NCC(C(=O)N1CCN(c2ncnc3c2C(C)CC3O)CC1)c1ccc(Cl)cc1 (stereo not given)
- Potency (PA-1): inactive
- Potency (Tov-21-G): 794 nM (active)
- Potency (Tov112D): inactive

Structure (SMILES): CC(C)(C)CCN1C[C@@H]2C(CNC(=O)c3cc(Cl)cc(Cl)c3)[C@@H]2C1 (stereo not given in full)
- Potency (PA-1): inactive
- Potency (Tov-21-G): inactive
- Potency (Tov112D): inactive

Structure (SMILES): CC(C)C[C@H](CC(=O)NO)C(=O)N[C@@H](Cc1ccc2ccccc2c1)C(=O)N[C@@H](C)C(=O)NCCN
- Potency (PA-1): inactive
- Potency (Tov-21-G): inactive
- Potency (Tov112D): inactive

Structure (SMILES): COc1c(/C=C/C(C)(C)O)ccc2c1C(=O)OCc1cc(C)cc(O)c1O2
- Potency (PA-1): inactive
- Potency (Tov-21-G): inactive
- Potency (Tov112D): inactive
